Assay results reported in PubChem BioAssay (NCATS).
Values joined by “and” are separate entries in the source; they are usually repeats but may differ in a detail not shown here. Equal values may be shown once. Records with an inconclusive call do not appear. Active and inactive are the calls of the source. Unless noted, calls follow the shape of the dose curve; as a rule, active = well fitted curve in the direction sought with a large enough effect; inconclusive = small, poorly fitted or top-dose-only effect, or another doubt; inactive = no such curve, though single readings can be large; an effect the other way counts as inactive or inconclusive.

Columns and labels:
[1] = Cell Viability - H-4-II-E (AID 543);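 also: cells exposed to compound for 40 hours; % is scaled to controls: 0 for no effect and ±100 for the full control effect; nearly all actives have a fitted effect of over 35% in size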
How it was run: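 Cells seeded at 1500 per well and rested 5 hr; compounds added; 40 hr incubation at 37 °C; CellTiter-Glo added, 20 min at room temperature; luminescence read. Hill-equation fits gave AC50.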

[2] = Cell Viability - SH-SY5Y (AID 544); settings: SH-SY5Y neuroblastoma cell viability; viability change, negative = cytotoxic: at 92.2 µM (top of the series);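 also: cells exposed to compound for 40 hours; nearly all actives have a fitted effect of over 55% in size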
How it was run: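 Cells were plated at 1500 per well and allowed 5 hr at 37 °C. Compounds were added across a concentration range and incubated 40 hr at 37 °C. CellTiter-Glo was added for 20 min at room temperature before luminescence reading.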

[3] = Cell Viability - Renal Proximal Tubule (AID 545);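 also: cells exposed to compound for 40 hours; nearly all actives have a fitted effect of over 40% in size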
How it was run: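 Rat kidney proximal tubule cells, freshly isolated; 1000 cells/well, 5 hr settle, compound 40 hr 37 °C. CellTiter-Glo 20 min RT, luminescence read. AC50 by standard Hill fit.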

[4] = Cellular Toxicity (caspase-3) Hek293 (AID 664); settings: HEK293 caspase-3 activation, DMSO = 0%, 100 µM tamoxifen = 100%; at 92.2 µM (top of the series);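 also: cells exposed to compound for 16 h at 37 °C before readout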
How it was run: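 qHTS, HEK293 (human embryonic kidney), 16 h cpd exposure in complete medium. Caspase-3/7 activation = luminescence increase; normalized to DMSO/100 uM tamoxifen; Hill-fit AC50.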

[5] = Cell Viability - LYMP2-003 (AID 965);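 also: cells exposed to compounds for 24 h before reading; 0% = DMSO only and full effect = 92 µM tetraoctylammonium bromide; nearly all actives have a fitted effect of over 50% in size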
How it was run: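 CellTiter-Glo luminescence (cellular ATP) after 24 h compound exposure at 37 C in complete medium; 2500 cells/well, 5 h settling beforehand. Concentration-response fitted to standard Hill equation for AC50. Tetraoctylammonium bromide served as positive control.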

[6] = Cell Viability - LYMP2-009 (AID 968);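 also: 0% = DMSO alone and the full-kill end = tetraoctylammonium bromide at 92 µM; nearly all actives have a fitted effect of over 55% in size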
[7] = Cell Viability - LYMP2-013 (AID 970);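 also: 0% = DMSO only and full inhibition = tetraoctylammonium bromide control; nearly all actives have a fitted effect of over 55% in size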
How it was run: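 Cytotoxicity is scored as a concentration-dependent drop in intracellular ATP in human lymphoblastoid cells after 24 hr compound exposure at 37 C. ATP is quantified by luciferase luminescence, and AC50 values come from Hill-equation modeling.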

[8] = Cell Viability - LYMP2-019 (AID 973);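 also: 0% = DMSO alone and full effect = 92 µM tetraoctylammonium bromide; nearly all actives have a fitted effect of over 55% in size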
How it was run: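 Cytotoxicity is scored as a concentration-dependent drop in cellular ATP after cells (2500/well) receive compound for 24 hr at 37 C. Tetraoctylammonium bromide serves as positive control.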

[9] = Cell Viability - LYMP2-025 (AID 976);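 also: plate controls were DMSO only for no effect and tetraoctylammonium bromide control for full effect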
How it was run: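 Acute cytotoxicity is scored as a concentration-dependent fall in intracellular ATP, measured by luciferase luminescence, in human lymphoblastoid LYMP2-025 cells exposed to compound for 24 hours at 37 C. AC50 values come from standard Hill fits.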

[10] = Cell Viability - LYMP2-002 (AID 977);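 also: plate controls were DMSO only for no effect and 92 µM tetraoctylammonium bromide for full effect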
How it was run: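 Human lymphoblastoid cells (2500/well) in complete medium were preincubated 5 hr at 37 C, then exposed to compounds for 24 hr at 37 C. Intracellular ATP was read by CellTiter-Glo luminescence; AC50 came from Hill-equation concentration-response fits.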

[11] = Cell Viability - LYMP2-006 (AID 978); also: % is scaled to controls: 0 for no effect and ±100 for the full control effect; nearly all actives have a fitted effect of over 60% in size
How it was run: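 qHTS, 1536-well; 2500 cells/well, 5 hr 37 C; cpd 24 hr 37 C; CellTiter-Glo 30 min RT; luminescence. Tetraoctylammonium bromide pos. ctrl. AC50 via Hill eqn.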

[12] = Cell Viability - LYMP2-008 (AID 980); also: % is scaled to controls: 0 for no effect and ±100 for the full control effect; nearly all actives have a fitted effect of over 60% in size
How it was run: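 Cells seeded at 2500/well and rested 5 hr at 37 C; compounds added over a concentration range and incubated 24 hr at 37 C; CellTiter-Glo added, 30 min at room temperature; luminescence read and AC50 fitted with Hill model.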

[13] = Cell Viability - LYMP2-012 (AID 982)
[14] = Cell Viability - LYMP2-020 (AID 986)
How it was run: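 Seed 2500 cells per well and incubate 5 hr at 37 C. Add compounds at a concentration series and incubate 24 hr at 37 C. Add CellTiter-Glo, wait 30 min at RT, read luminescence, and fit a Hill curve for AC50.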

[15] = Cell Viability - LYMP2-022 (AID 987)
How it was run: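 Cells were seeded at 2500 per well, rested 5 hr at 37 C, and treated with titrated compounds for 24 hr at 37 C. Cellular ATP was then quantified by luciferase luminescence, and AC50 values were derived from Hill-modelled concentration-response curves.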

[16] = Cell Viability - LYMP2-026 (AID 989); also: % is scaled to controls: 0 for no effect and ±100 for the full control effect; nearly all actives have a fitted effect of over 50% in size
How it was run: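 Cells are seeded at 2500 per well and held 5 hr at 37 C. Compounds are added in concentration series for 24 hr, then CellTiter-Glo reagent is applied and luminescence read.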

[17] = Cell Viability - LYMP1-002 - Assay at 40 hr (AID 994);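 also: 0% = DMSO only and full inhibition = 92 µM tetraoctylammonium bromide; nearly all actives have a fitted effect of over 60% in size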
How it was run: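 Cells are plated at 2500 per well and rested 5 hr at 37 C. Compounds are added and incubated 40 hr at 37 C. CellTiter-Glo reagent is added for 30 min at room temperature before luminescence is read.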

[18] = qHTS assay for small molecule agonists of retinoid X receptor alpha signaling (AID 588544; calls by dose curve;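 as to activation: 0% = DMSO basal wells and 100% = reference agonist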); settings: HEK293T RXRa-UAS-bla, beta-lactamase reporter, 18 h; 530 nm emission
[19] = molecular target: Retinoic acid receptor RXR-alpha (Homo sapiens) (UniProt P19793); assay: as above
[20] = molecular target: Tumor necrosis factor (Homo sapiens) (UniProt P01375); assay: qHTS assay to identify small molecules that stimulate Tumor Necrosis Factor-alpha (TNF-alpha) secretion (AID 651757; active = well fitted curve in the direction sought with a large enough effect in the signal ratio; the % refers to the signal ratio; also: 0% is about no effect)
How it was run: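 Human monocytic THP-1 cells are plated, treated with compound and held at 37 C for 17 hrs. Labeled anti-TNF-alpha antibody mixture is then added; after 3 hr at room temperature, TR-FRET signal reports secreted TNF-alpha.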

Tumor necrosis factor (Homo sapiens), sequence (P01375 whole entry, looked up): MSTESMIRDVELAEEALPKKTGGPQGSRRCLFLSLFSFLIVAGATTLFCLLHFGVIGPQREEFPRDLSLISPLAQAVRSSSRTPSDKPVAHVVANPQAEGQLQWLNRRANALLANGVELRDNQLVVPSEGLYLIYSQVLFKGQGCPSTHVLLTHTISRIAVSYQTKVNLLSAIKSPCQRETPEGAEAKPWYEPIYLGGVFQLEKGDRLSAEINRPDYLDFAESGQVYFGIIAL
Retinoic acid receptor RXR-alpha (Homo sapiens), sequence (P19793 whole entry, looked up): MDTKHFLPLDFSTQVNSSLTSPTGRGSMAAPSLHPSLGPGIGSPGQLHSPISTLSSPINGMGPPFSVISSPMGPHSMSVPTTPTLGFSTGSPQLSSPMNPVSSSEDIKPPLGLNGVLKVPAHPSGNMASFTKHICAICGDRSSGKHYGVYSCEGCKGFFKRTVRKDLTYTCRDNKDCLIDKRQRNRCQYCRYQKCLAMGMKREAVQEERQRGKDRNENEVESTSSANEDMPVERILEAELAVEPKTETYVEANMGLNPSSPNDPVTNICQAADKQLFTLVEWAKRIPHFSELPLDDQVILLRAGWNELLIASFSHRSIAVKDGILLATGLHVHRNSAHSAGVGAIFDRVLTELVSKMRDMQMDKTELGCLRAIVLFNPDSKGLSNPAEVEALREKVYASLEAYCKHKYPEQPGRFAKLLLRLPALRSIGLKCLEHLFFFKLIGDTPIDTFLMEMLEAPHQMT

CCCCCOC(=O)c1ccccc1C(=O)OCCCCC
-10.9% and 3.25%: max response [18]
inactive: Potency [1] | Potency [2] | outcome [3] | caspase-3 activation [4] 3.92% | Potency [5] | Potency [6] | Potency [7] | Potency [8] | Potency [9] | Potency [10] | Potency [11] | Potency [12] | Potency [13] | Potency [14] | Potency [15] | Potency [16] | Potency [17] | outcome [19] | outcome [20]

CCC/C=N/O
-21.6%: max response [18]
inactive: Potency [1] | Potency [2] | outcome [3] | caspase-3 activation [4] -0.0645% | Potency [5] | Potency [6] | Potency [7] | Potency [8] | Potency [9] | Potency [10] | Potency [11] | Potency [12] | Potency [13] | Potency [14] | Potency [15] | Potency [16] | Potency [17] | outcome [19] | outcome [20]

Oc1ccc(Cl)c(Cl)c1Cl
inactive: Potency [1] | Potency [2] | outcome [3] | caspase-3 activation [4] 1.72% | Potency [5] | Potency [6] | Potency [7] | Potency [8] | Potency [9] | Potency [10] | Potency [11] | Potency [12] | Potency [13] | Potency [14] | Potency [15] | Potency [16] | Potency [17] | outcome [19] | outcome [20]
-5.29%: max response [18]

CCCCCCCCCCCCCl
inactive: Potency [1] | Potency [2] | outcome [3] | caspase-3 activation [4] 2.31% | Potency [5] | Potency [6] | Potency [7] | Potency [8] | Potency [9] | Potency [10] | Potency [11] | Potency [12] | Potency [13] | Potency [14] | Potency [15] | Potency [16] | Potency [17] | outcome [19] | outcome [20]
-9.69%: max response [18]

c1ccoc1
inactive: Potency [1] | Potency [2] | outcome [3] | caspase-3 activation [4] -1.2% | Potency [5] | Potency [6] | Potency [7] | Potency [8] | Potency [9] | Potency [10] | Potency [11] | Potency [12] | Potency [13] | Potency [14] | Potency [15] | Potency [16] | Potency [17] | outcome [19] | outcome [20]
-15.5%: max response [18]

CCOC(=O)CC(SP(=O)(OC)OC)C(=O)OCC (centres undefined)
9.41% and -5.43%: max response [18]
inactive: Potency [1] | outcome [3] | caspase-3 activation [4] 1.27% | Potency [5] | Potency [6] | Potency [7] | Potency [8] | Potency [9] | Potency [10] | Potency [11] | Potency [12] | Potency [13] | Potency [14] | Potency [15] | Potency [16] | Potency [17] | outcome [19] | outcome [20]

CN(C)C(=O)Cl
inactive: Potency [1] | Potency [2] | outcome [3] | caspase-3 activation [4] -0.876% | Potency [5] | Potency [6] | Potency [7] | Potency [8] | Potency [9] | Potency [10] | Potency [11] | Potency [12] | Potency [13] | Potency [14] | Potency [15] | Potency [16] | Potency [17] | outcome [19] | outcome [20]
-5.01%: max response [18]
